Pf apPOL inh – Pf-apPOL DNA polymerase inhibition. inhibition, % at 10 µM. Recombinant Pf-apPOL, molecular beacon fluorescence, 1.5 h. AID 1794808. actives 0.25% (n = 210,000)
mHTT CaM bind – mHTT-calmodulin interaction abrogation. inhibition, % at 15 µM. AlphaScreen His-mHTT/GST-CaM binding, luminescence. actives 3.6% (n = 190,000). P42858;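 also: 0% = both proteins with DMSO and 100% = one protein alone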
Target sequence (P42858 whole entry, looked up, stated change not applied): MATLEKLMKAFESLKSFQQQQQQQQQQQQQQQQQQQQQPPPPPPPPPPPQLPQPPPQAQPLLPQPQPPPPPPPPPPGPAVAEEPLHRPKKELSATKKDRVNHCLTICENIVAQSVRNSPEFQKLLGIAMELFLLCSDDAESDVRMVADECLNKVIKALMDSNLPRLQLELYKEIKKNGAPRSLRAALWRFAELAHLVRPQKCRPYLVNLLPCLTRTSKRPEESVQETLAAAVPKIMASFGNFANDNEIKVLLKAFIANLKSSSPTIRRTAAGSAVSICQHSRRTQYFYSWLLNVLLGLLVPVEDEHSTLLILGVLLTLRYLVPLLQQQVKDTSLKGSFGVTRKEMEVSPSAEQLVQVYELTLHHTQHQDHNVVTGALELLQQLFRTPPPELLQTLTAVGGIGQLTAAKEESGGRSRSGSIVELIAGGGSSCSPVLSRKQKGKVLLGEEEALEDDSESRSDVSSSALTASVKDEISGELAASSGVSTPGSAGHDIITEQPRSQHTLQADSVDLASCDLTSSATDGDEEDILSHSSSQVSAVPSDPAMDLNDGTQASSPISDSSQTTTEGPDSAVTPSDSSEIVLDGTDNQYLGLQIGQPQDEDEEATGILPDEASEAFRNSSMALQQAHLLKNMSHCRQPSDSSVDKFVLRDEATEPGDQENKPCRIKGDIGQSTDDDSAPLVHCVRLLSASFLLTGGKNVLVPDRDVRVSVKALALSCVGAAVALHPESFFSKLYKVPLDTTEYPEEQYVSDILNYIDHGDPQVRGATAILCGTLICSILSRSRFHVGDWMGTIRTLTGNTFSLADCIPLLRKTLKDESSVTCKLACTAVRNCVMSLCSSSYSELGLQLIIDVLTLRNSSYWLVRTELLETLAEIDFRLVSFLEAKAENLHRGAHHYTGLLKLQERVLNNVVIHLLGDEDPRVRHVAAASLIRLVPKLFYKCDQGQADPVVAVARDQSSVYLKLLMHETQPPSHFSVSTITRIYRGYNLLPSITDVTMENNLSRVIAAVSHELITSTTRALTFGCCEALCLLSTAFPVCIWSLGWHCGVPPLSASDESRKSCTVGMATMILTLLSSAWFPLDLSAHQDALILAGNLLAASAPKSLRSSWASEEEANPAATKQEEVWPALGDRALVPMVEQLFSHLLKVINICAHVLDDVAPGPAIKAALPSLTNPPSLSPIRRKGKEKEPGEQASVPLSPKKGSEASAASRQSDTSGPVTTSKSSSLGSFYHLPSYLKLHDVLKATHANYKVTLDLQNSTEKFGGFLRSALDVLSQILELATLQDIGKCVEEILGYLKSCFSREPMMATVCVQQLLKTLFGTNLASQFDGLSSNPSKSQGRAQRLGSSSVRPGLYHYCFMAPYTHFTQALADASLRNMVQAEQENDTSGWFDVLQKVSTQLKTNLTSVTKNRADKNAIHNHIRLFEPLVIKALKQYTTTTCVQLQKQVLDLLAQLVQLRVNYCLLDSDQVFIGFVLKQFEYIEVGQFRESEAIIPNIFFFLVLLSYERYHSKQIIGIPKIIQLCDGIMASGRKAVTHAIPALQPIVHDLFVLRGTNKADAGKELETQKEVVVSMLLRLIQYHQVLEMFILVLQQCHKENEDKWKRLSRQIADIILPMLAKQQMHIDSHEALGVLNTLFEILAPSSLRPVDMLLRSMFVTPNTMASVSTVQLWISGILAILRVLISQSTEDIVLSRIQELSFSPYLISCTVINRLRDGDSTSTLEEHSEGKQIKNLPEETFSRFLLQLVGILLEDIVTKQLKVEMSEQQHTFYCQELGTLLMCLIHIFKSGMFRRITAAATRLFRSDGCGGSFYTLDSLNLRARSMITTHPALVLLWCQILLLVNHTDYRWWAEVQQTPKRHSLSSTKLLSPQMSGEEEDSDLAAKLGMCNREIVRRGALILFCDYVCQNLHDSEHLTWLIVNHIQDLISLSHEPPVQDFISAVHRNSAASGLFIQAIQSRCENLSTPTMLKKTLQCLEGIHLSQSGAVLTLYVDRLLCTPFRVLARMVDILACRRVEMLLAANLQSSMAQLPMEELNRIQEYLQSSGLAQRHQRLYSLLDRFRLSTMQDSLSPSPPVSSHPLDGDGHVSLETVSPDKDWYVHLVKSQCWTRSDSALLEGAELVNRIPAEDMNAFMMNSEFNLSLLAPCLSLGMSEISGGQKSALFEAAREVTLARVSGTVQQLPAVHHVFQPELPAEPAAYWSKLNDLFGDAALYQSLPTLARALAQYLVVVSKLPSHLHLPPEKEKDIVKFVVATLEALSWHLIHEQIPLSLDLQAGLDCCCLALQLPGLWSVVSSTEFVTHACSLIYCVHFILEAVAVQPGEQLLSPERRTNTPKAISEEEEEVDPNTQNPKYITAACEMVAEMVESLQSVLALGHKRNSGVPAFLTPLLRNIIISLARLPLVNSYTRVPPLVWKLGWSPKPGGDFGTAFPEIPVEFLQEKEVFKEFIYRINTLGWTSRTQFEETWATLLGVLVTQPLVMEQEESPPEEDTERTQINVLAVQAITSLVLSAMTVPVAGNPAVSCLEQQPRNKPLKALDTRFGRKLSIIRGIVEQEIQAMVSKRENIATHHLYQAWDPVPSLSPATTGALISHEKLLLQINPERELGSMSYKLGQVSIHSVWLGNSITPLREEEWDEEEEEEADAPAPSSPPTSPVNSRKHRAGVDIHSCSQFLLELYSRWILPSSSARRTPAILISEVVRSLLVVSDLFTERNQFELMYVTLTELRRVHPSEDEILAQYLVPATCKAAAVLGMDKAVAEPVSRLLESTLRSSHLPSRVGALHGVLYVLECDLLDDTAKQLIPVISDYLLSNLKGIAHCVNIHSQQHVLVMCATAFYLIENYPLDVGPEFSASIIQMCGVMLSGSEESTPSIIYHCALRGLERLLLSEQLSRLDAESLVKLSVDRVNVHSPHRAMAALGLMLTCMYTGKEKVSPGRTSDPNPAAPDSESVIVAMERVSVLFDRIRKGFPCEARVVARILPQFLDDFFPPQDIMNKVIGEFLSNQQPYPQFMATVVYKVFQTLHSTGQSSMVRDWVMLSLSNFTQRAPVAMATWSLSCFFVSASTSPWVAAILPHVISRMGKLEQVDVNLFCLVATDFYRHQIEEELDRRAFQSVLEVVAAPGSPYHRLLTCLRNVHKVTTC
* hit, by the source's call; i = inactive; . = no result given; ! = a repeat was not active. The sample as a whole holds a higher share of hits than the screen did. Rule as the data show it: active = inhibition above about 50%; inactive = the rest.

SMILES | Pf apPOL inh | mHTT CaM bind
CCN(CC)c1ccc(NC(=O)c2ncn[nH]2)cc1 | -2 | 41
COc1ccc(S(=O)(=O)Nc2ccccc2NS(=O)(=O)c2ccc(OC)cc2)cc1 | 3 | 6
COc1cccc(S(=O)(=O)N2CCN(C3=CC4=NC(C)CN4C=N3)CC2)c1 (stereo not drawn) | -2 | 6
CSc1nnc2c(n1)OC(c1cccs1)Nc1ccccc1-2 (stereo not drawn) | -2 | 6
CC(=C/c1ccco1)/C=N/n1c(-c2ccco2)n[nH]c1=S | . | i
c1ccc(C2Nc3ccccc3C3OCCC23)cc1 (stereo not drawn) | 0 | -1
CN(C)S(=O)(=O)c1ccc(C(=O)N2CCCC(COCc3ccccc3)C2)cc1 (stereo not drawn) | -7 | 6
C[C@H]1[C@@H](c2ccccc2)Oc2c(Cl)cccc2S(=O)(=O)N1Cc1cccc(F)c1 | -6 | 18
COc1ccccc1-n1nc(C(=O)Nc2cc(C)on2)c2ccccc2c1=O | -4 | 8
CSc1nnc(C)c(=O)n1COC(=O)c1cccc([N+](=O)[O-])c1 | -10 | -13
CCOc1ccc(N2CC(c3nnc(NC(=O)c4ccc(Cl)cc4)o3)CC2=O)cc1 (stereo not drawn) | -2 | 9
CCc1ccccc1NC(=O)C1CCN(c2nnc(-c3ccc(OC)cc3)o2)CC1 | 0 | 6
COC(=O)c1ccc(C=C2Oc3c(ccc(O)c3CN3CCN(C)CC3)C2=O)cc1 | -1 | 28
COc1ccc(OC)c(NC(NC(=O)c2ccco2)C(=O)c2ccc(Cl)cc2)c1 (stereo not drawn) | -6 | 67*
O=C(CN1C(=O)/C(=C/c2ccc(Cl)cc2)Sc2ccccc21)NC1CC1 | -18 | 7
O=S(=O)(O)c1cc(-c2nnc(-c3ccccn3)nc2-c2ccc(S(=O)(=O)O)o2)co1 | . | 100*
O=C(O)C1=C/C(=C(\c2ccccc2)c2cc(C(=O)O)c(O)c3ccccc23)c2ccccc2C1=O | . | -4
CCOc1ccc(NC2=C(N3CCCCC3)C(=O)c3ccccc3C2=O)cc1 | 8 | 96*
O=C1N(Cc2ccccc2)c2ccccc2C1(Cc1ccccc1)c1ccccc1 (stereo not drawn) | 0 | .
CCc1nc2nc(C)cc(N3CCN(c4ccc(C)cc4C)CC3)n2n1 | -8 | 63*
O=C1CC(N2CCN(Cc3ccc4c(c3)OCO4)CC2)C(=O)N1c1ccc(F)cc1 (stereo not drawn) | 0 | -4
O=C(C1CCCN1)N1CCC(c2nncn2Cc2ccccc2)CC1 (stereo not drawn) | 1 | -8
CCC(=O)N1CCc2c(c(COCc3ccc(C)cc3)nn2C)C1 | -2 | 14
Cc1cccc(Cn2c3c(c(C)c2C(=O)NCc2ccccn2)CCCC3)c1 | 4 | 86*
CCN1C(=O)Cc2cc(C(=O)N3CCN(c4ccccn4)CC3)ccc21 | -2 | 11
SMILES | Pf apPOL inh | mHTT CaM bind
COc1ccc(SC[C@H](Cc2ccccc2)N2CCN(CC(C)C)CCC2=O)cc1 | -5 | -30
CCN1c2cc(C)ccc2-n2cccc2C12CCN(C(=O)c1ccc(F)cc1)CC2 | 1 | 85*
O=C1CC(Sc2nc3ccccc3s2)C(=O)N1Cc1ccccc1 (stereo not drawn) | -1 | 1
COC(=O)C1=C(C(=O)OC)[C@]2([C@@H]3C/C=C\CN[C@@H](Cc4ccccc4)C(=O)N3Cc3ccccc3)C=C[C@H]1O2 | -3 | 25
Cc1ccc2[nH]cc(CCNC(=O)C3CCN(c4ccc(N5CCCCC5)nn4)CC3)c2c1 | -7 | 78*
Brc1ccc(CNc2cc3c(cc2Br)OCCO3)cc1 | -13 | 79*
COc1ccc(Cl)cc1NC(=O)c1c(NCc2ccncc2)sc2c1CCC(C)C2 (stereo not drawn) | -15 | 73*
O=C(C1CCN(c2nnc(-c3ccccc3)o2)CC1)N1CCN(C2CCCCC2)CC1 | -3 | 22
CC(C)OC(=O)COc1ccc2c(c1)OC(=Cc1ccccc1)C2=O | -12 | 5
Nc1nc[nH]c(=O)c1[N+](=O)[O-] | -3 | -6
CC(=O)Nc1ccc2c(c1)C1C=CCC1C(c1ccc(Br)cc1)N2 (stereo not drawn) | 73* | 86*
O=[N+]([O-])c1ccc(N2CCN(c3cccc(C(F)(F)F)c3)CC2)s1 | -1 | 38
Cn1c2c(c(=O)[nH]c1=O)C(c1ccc(OCc3ccccc3)cc1)C1=C(N2)c2ccccc2C1=O (stereo not drawn) | -94 | 86*
O=[N+]([O-])c1ccc(N2CCNCC2)cc1NC1C2CC3CC(C2)CC1C3 (stereo not drawn) | 0 | 82*
O=C1/C(=C/c2cccnc2)CS/C1=C\c1cccnc1 | 3 | 20
ON=Cc1ccc(C#Cc2ccccc2)cc1 | 0 | .
CN(CC(=O)Nc1ccc2c(c1)OCCO2)S(=O)(=O)c1ccc(Cl)cc1 | -1 | 1
O=C(O)COc1ccc2c(c1)OC(=Cc1cccc(Br)c1)C2=O | 15 | -3
COc1ccc(N2CC(CNS(=O)(=O)c3ccc4c(c3)CCCC4)CC2=O)cc1 (stereo not drawn) | -6 | 14
O=C(Nc1ccc(-c2nc3ccccc3s2)c(O)c1)c1ccc(F)cc1 | 0 | -4
N#Cc1ccc(CN2CCCC(c3nc(-c4cccnc4)n[nH]3)C2)cc1 (stereo not drawn) | 6 | -12
CC1CC(C)CN(c2cc(NCCCC(=O)O)c3c4c(onc24)-c2ccccc2C3=O)C1 (stereo not drawn) | 0 | 65*
O=[N+]([O-])c1ccc(N2CCCC2)cc1Sc1cccc2cccnc12 | -2 | 101*
Cn1nc(-c2nc(C3CC3)no2)c2c1CCN(C(=O)Nc1ccccc1)C2 | 0 | 12
COCC(=O)N1CCCC2(C1)Nc1ccccc1NC2=NC1CCCC1 (stereo not drawn) | -3 | 38
SMILES | Pf apPOL inh | mHTT CaM bind
Cc1cc(O)c(C(C)(C)C)cc1S(=O)c1cc(C(C)(C)C)c(O)cc1C | . | 68*
Cc1cc2c(C(C)C)c(O)c(O)c(C=NCSN)c2c(O)c1-c1c(C)cc2c(C(C)C)c(O)c(O)c(C=NCSN)c2c1O | . | 100*
COc1cccc(CNC(=O)c2c[nH]n3c(=O)c(Cl)c(C)nc23)c1 | -7 | 52*
COc1ccc(-c2csc(-n3[nH]c(C)c(C(c4ccccc4)C(C#N)C(N)=O)c3=O)n2)cc1 (stereo not drawn) | 2 | 25
c1csc(-c2cc3ccccc3[nH]2)c1 | 11 | .
Cc1ccc(C)c(NC(=O)N2CCc3nc[nH]c3C2)c1 | -2 | -3
O=[N+]([O-])c1ccc(N2CCCC2)cc1NCCN1CCOCC1 | -4 | 2
CCN(c1ccccc1)S(=O)(=O)Cc1ccccc1 | -7 | -1
COc1cccc(-n2nc(C(=O)N3CCOCC3)c3ccccc3c2=O)c1 | -2 | 0
COc1nccnc1NC1CCN(C(=O)c2cccc3[nH]ccc23)CC1 | -1 | 9
COc1ccc(NC(=O)c2c(NC(=O)c3cccnc3)sc3c2CCC3)cc1 | 2 | 0
N=C1SCC(=O)N1c1nonc1N | . | -3
Cc1ccc(N2C(=O)CSC2c2ccc3c(c2)OCO3)cc1 (stereo not drawn) | -2 | 1
Cc1cc(C)cc(NC(=O)c2csc(-c3ccc(C)n3C)n2)c1 | -9 | 3
CCC1=NN(C(=O)c2cccc(Br)c2)C(O)(C(F)(F)F)C1 (stereo not drawn) | 1 | 4
CC1CCN(CCNc2ccc(-c3nc(-c4ccc(F)cc4)no3)cn2)CC1 | -4 | 51*
CN(C)c1nc2cc(C(=O)NC3CCCC3)sc2n1-c1ccccc1 | 1 | 5
O=C(CCCc1ccccc1)N1CCCn2nc(-c3cccs3)cc2C1 | -8 | -4
COc1cc(C=C2SC(=S)N(c3ccc(C(=O)O)c(O)c3)C2=O)ccc1O | -46 | 70*
CCCn1cc(C2=CCN(C(=O)Nc3ccc4c(c3)OCCO4)CC2)c2cccnc21 | -4 | 59*
O=C(Nc1c2c(nn1-c1cccc(Cl)c1)CSC2)c1ccccc1Cl | -2 | 4

Source: PubChem
